The record followed here is PubChem BioAssay (EPA / NIEHS).

Common to all, as to conditions: mRNA level, 48 h; actives raise or lower the signal
Read-out in assay [1]: CFLAR gene, CFLAR (gene 8837)
Nature of the assay: LTEA_HepaRG_CFLAR: Life Technologies and Expression Analysis (LTEA) Assay for CFLAR gene using HepaRG (AID 2283455). The gist of the method:
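HepaRG cells were plated for 48 h, switched to serum-free induction medium, then exposed in duplicate for 48 h to 8 concentrations (top 100 uM, half-log steps, 0.5% DMSO). CFLAR mRNA was measured by qRT-PCR, normalized to ACTB, GAPDH and POLR2A.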

Read-out in assay [2]: Forkhead box O1 (FOXO1), FOXO1 (gene 2308)
Put plainly: LTEA_HepaRG_FOXO1: Life Technologies and Expression Analysis (LTEA) Assay for Forkhead box O1 (FOXO1) using HepaRG (AID 2283456). The gist of the method:
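Differentiated human HepaRG cells in serum-free induction medium were exposed in duplicate for 48 h to eight half-log concentrations (top 100 uM, 0.5% DMSO). FOXO1 mRNA was measured by TaqMan qRT-PCR, normalised to ACTB, GAPDH and POLR2A, and fitted bidirectionally against DMSO.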

Read-out in assay [3]: growth arrest and DNA damage 45 (GADD45A), GADD45A (gene 1647)
Put plainly: LTEA_HepaRG_GADD45A: Life Technologies and Expression Analysis (LTEA) Assay for growth arrest and DNA damage 45 (GADD45A) using HepaRG (AID 2283458). The gist of the method: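 Differentiated HepaRG cells exposed 48 h in serum-free induction medium to 8 concentrations, top 100 uM in half-log steps, 0.5% DMSO. GADD45A mRNA quantified by qRT-PCR, normalized to ACTB, GAPDH and POLR2A; bidirectional fit versus DMSO.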

Read-out in assay [4]: ABC Transporter (ABCB1), ABCB1 (gene 5243)
Nature of the assay: LTEA_HepaRG_ABCB1: Life Technologies and Expression Analysis (LTEA) Assay for ABC Transporter (ABCB1) using HepaRG (AID 2283460). The gist of the method: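 Differentiated human HepaRG cells, plated 48 h then switched to serum-free induction medium, were exposed in duplicate to eight half-log concentrations up to 100 uM in 0.5% DMSO for 48 h. ABCB1 mRNA was measured by TaqMan qRT-PCR, normalized to ACTB/GAPDH/POLR2A.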

Read-out in assay [5]: growth arrest and DNA damage 45 (GADD45B), GADD45B (gene 4616)
Put plainly: LTEA_HepaRG_GADD45B: Life Technologies and Expression Analysis (LTEA) Assay for growth arrest and DNA damage 45 (GADD45B) using HepaRG (AID 2283461). The gist of the method: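 Human HepaRG monolayers receive chemicals for 48 h at eight half-log concentrations, highest 100 uM, in 0.5% DMSO. Expression is measured by TaqMan qRT-PCR and normalized to ACTB, GAPDH and POLR2A.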

Read-out in assay [6]: ABC Transporter (ABCC3), ABCC3 (gene 8714)
Put plainly: LTEA_HepaRG_ABCC3: Life Technologies and Expression Analysis (LTEA) Assay for ABC Transporter (ABCC3) using HepaRG (AID 2283462). The gist of the method:
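Transcriptional change of ABCC3 in HepaRG after 48 h treatment, determined by qRT-PCR normalized to endogenous controls. Concentrations spanned eight half-log steps to 100 uM in 0.5% DMSO.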

Read-out in assay [7]: ABC Transporter (ABCB11), ABCB11 (gene 8647)
Put plainly: LTEA_HepaRG_ABCB11: Life Technologies and Expression Analysis (LTEA) Assay for ABC Transporter (ABCB11) using HepaRG (AID 2283463). The gist of the method: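 Differentiated human HepaRG cells were exposed for 48 h in serum-free induction medium to eight half-log concentrations up to 100 uM in 0.5% DMSO. ABCB11 mRNA was quantified by qRT-PCR, normalized to ACTB, GAPDH and POLR2A, and fitted bidirectionally versus DMSO.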

Read-out in assay [8]: ABC Transporter (ABCC2), ABCC2 (gene 1244)
Put plainly: LTEA_HepaRG_ABCC2: Life Technologies and Expression Analysis (LTEA) Assay for ABC Transporter (ABCC2) using HepaRG (AID 2283464). The gist of the method:
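After plating and 48 h culture, HepaRG medium is replaced with serum-free induction medium and chemicals are added (8 concentrations, max 100 uM, 0.5% DMSO) for 48 h. Total RNA then undergoes qRT-PCR for ABCC2 with housekeeping normalization.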

Read-out in assay [9]: Broad substrate specificity ATP-binding cassette transporter ABCG2 (Homo sapiens) (UniProt Q9UNQ0)
Put plainly: LTEA_HepaRG_ABCG2: Life Technologies and Expression Analysis (LTEA) Assay for ABC Transporter (ABCG2) using HepaRG (AID 2283465). The gist of the method:
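Differentiated HepaRG cells in serum-free induction medium were exposed for 48 h, in duplicate, to eight half-log concentrations up to 100 uM in 0.5% DMSO. ABCG2 mRNA was measured by TaqMan qRT-PCR, normalized to ACTB, GAPDH and POLR2A, and fitted bidirectionally versus DMSO.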

Read-out in assay [10]: ATP-citrate lyase (ACLY), ACLY (gene 47)
Put plainly: LTEA_HepaRG_ACLY: Life Technologies and Expression Analysis (LTEA) Assay for ATP-citrate lyase (ACLY) using HepaRG (AID 2283466). The gist of the method:
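Differentiated human HepaRG cells in serum-free induction medium exposed 48 h, in duplicate, to eight half-log concentrations from 100 uM top in 0.5% DMSO; ACLY mRNA measured by qRT-PCR, normalized to ACTB, GAPDH, POLR2A, fitted bidirectionally versus DMSO.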

Read-out in assay [11]: Peroxisomal acyl-coenzyme A oxidase 1 (ACOX1) gene, ACOX1 (gene 51)
Nature of the assay: LTEA_HepaRG_ACOX1: Life Technologies and Expression Analysis (LTEA) Assay for Peroxisomal acyl-coenzyme A oxidase 1 (ACOX1) gene using HepaRG (AID 2283467). The gist of the method:
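Differentiated human HepaRG cells were exposed in duplicate for 48 h in serum-free induction medium to eight half-log concentrations up to 100 uM in 0.5% DMSO. ACOX1 mRNA was then quantified by TaqMan qRT-PCR, normalized to ACTB, GAPDH and POLR2A.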

Read-out in assay [12]: Alkaline Phosphatase, Placental (ALPP) gene, ALPP (gene 250)
Nature of the assay: LTEA_HepaRG_ALPP: Life Technologies and Expression Analysis (LTEA) Assay for Alkaline Phosphatase, Placental (ALPP) gene using HepaRG (AID 2283468). The gist of the method:
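Using human liver HepaRG cells, chemicals are tested in duplicate over 48 h at half-log concentrations topping at 100 uM; phenobarbital 1 mM serves as induction control. ALPP mRNA change by qRT-PCR, bidirectional fit against vehicle.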

Read-out in assay [13]: Bcl-2 (BAD) gene, BAD (gene 572)
Nature of the assay: LTEA_HepaRG_BAD: Life Technologies and Expression Analysis (LTEA) Assay for Bcl-2 (BAD) gene using HepaRG (AID 2283469). The gist of the method:
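Differentiated human HepaRG cells in serum-free induction medium were exposed in duplicate for 48 h to eight concentrations (top 100 uM, half-log steps, 0.5% DMSO). BAD mRNA was quantified by qRT-PCR normalised to ACTB, GAPDH and POLR2A, with bidirectional fitting versus DMSO.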

Read-out in assay [14]: Bcl-2 (BAX) gene, BAX (gene 581)
Nature of the assay: LTEA_HepaRG_BAX: Life Technologies and Expression Analysis (LTEA) Assay for Bcl-2 (BAX) gene using HepaRG (AID 2283470). The gist of the method:
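Differentiated HepaRG cells exposed 48 h in serum-free induction medium, eight half-log concentrations from 100 uM, in duplicate, 0.5% DMSO vehicle. BAX mRNA by TaqMan qRT-PCR, normalised to ACTB, GAPDH and POLR2A.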

Read-out in assay [15]: adenosine kinase (ADK) gene, ADK (gene 132)
Put plainly: LTEA_HepaRG_ADK: Life Technologies and Expression Analysis (LTEA) Assay for adenosine kinase (ADK) gene using HepaRG (AID 2283471). The gist of the method:
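Following 48 h exposure of HepaRG cells in 0.5% DMSO (top concentration 100 uM, duplicate wells), ADK mRNA induction or suppression was measured by qRT-PCR, normalised to ACTB/GAPDH/POLR2A, and fitted bidirectionally relative to vehicle.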

Read-out in another assay: BCL2L11 (gene 10018)
Nature of the assay: LTEA_HepaRG_BCL2L11: Life Technologies and Expression Analysis (LTEA) Assay for Bcl-2 (BCL2L11) gene using HepaRG (AID 2283473). The gist of the method: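 Human hepatic HepaRG cultures are treated 48 h with test chemicals (maximum 100 uM, 0.5% DMSO vehicle). Expression of BCL2L11 is measured by qRT-PCR against ACTB, GAPDH and POLR2A, with activity in either direction scored relative to vehicle.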

Read-out in assay [16]: Apolipoprotein A-V (APOA5) gene, APOA5 (gene 116519)
Put plainly: LTEA_HepaRG_APOA5: Life Technologies and Expression Analysis (LTEA) Assay for Apolipoprotein A-V (APOA5) gene using HepaRG (AID 2283474). The gist of the method: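 Concentration-response of APOA5 expression in HepaRG: eight half-log doses to 100 uM, 48 h, qRT-PCR normalized to ACTB/GAPDH/POLR2A, bidirectional fitting with 0.5% DMSO as baseline.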

Read-out in assay [17]: Forkhead box O3 (FOXO3), FOXO3 (gene 2309)
Nature of the assay: LTEA_HepaRG_FOXO3: Life Technologies and Expression Analysis (LTEA) Assay for Forkhead box O3 (FOXO3) using HepaRG (AID 2283459). The gist of the method:
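Differentiated human HepaRG cells in serum-free induction medium were exposed in duplicate for 48 h to eight half-log concentrations up to 100 uM in 0.5% DMSO. FOXO3 mRNA was quantified by qRT-PCR, normalized to ACTB, GAPDH and POLR2A, with bidirectional fitting versus DMSO.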

Read-out in assay [18]: Alpha-fetoprotein (AFP) gene, AFP (gene 174)
Put plainly: LTEA_HepaRG_AFP: Life Technologies and Expression Analysis (LTEA) Assay for Alpha-fetoprotein (AFP) gene using HepaRG (AID 2283472). The gist of the method:
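Differentiated human HepaRG cells exposed 48 h in serum-free induction medium, 8-point half-log series from 100 uM in 0.5% DMSO, duplicate. AFP mRNA by qRT-PCR, normalized to ACTB, GAPDH, POLR2A; bidirectional fit vs DMSO.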

Active and inactive are the calls of the source. How the source made its calls: active means hit-call score of the fitted dose curve at least 0.9, where 1 is the maximum; inactive means score below 0.9.

Chain of Broad substrate specificity ATP-binding cassette transporter ABCG2 (Homo sapiens) (Q9UNQ0 whole entry, looked up): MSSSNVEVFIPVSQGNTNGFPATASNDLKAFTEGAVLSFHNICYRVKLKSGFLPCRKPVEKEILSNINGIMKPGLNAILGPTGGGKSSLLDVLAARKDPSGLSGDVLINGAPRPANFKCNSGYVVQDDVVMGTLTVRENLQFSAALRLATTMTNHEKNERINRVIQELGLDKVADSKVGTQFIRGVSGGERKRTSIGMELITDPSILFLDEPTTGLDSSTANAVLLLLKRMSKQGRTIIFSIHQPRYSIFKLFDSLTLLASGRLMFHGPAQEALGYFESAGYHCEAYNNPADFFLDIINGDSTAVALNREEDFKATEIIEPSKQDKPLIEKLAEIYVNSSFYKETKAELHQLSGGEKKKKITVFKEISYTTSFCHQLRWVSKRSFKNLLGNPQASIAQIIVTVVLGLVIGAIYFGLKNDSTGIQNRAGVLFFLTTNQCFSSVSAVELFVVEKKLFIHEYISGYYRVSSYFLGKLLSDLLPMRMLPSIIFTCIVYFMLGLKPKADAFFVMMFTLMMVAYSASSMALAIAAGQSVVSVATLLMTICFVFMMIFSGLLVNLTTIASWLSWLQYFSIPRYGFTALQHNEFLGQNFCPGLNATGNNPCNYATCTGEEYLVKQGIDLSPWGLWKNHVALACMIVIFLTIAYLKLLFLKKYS

As for `CN(C)CCO`, the compound was classed as inactive in assay [1], in [2], in assay [3], in assay [4], in [5] and in [6]. The result in [7], in [8], in assay [9], in assay [10], in [11] and in [12] was inactive. In addition, the compound was called inactive (in assay [13]; in assay [14]; in assay [15]; in the assay with BCL2L11 (gene 10018); in [16]).
As a reminder, the AC50 is the concentration at which the activity in the assay is half-maximal. In the case of `ClC(Cl)=C(c1ccc(Cl)cc1)c1ccc(Cl)cc1`, the result in assay [1], in assay [2], in [17], in [5], in [6] and in assay [7] was inactive. For the same compound, the compound was called inactive in [10], in assay [11], in assay [12], in assay [13], in assay [14] and in assay [15]. The outcome (in assay [18]; in the assay with BCL2L11 (gene 10018); in assay [16]) was inactive. For the same compound, the AC50 in [3] is 69.3 nM (active); in [4], 23.2 µM (active); in [8], 10.8 µM (active); in assay [9] it was 8.74 µM (active).
`Cc1ccccc1O`: the call in [1], in [2], in [3], in assay [4], in assay [5] and in assay [6] was inactive. Moreover, the outcome in assay [7], in [8], in assay [9], in [10], in assay [11] and in assay [12] was inactive. For the same compound, the outcome (in [13]; in assay [14]; in [15]; in [18]; with BCL2L11 (gene 10018); in [16]) was inactive.
